From PubChem BioAssay (NCATS) come the findings set out here.

The nature of experiment [1]: Viability counterscreen for antagonist of constitutive androstane receptor (CAR) against the NCATS DSHEA and TCM libraries (AID 1794837).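 Note: compound exposure lasted 24 h before viability reading; 0% is about no effect.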 An outline of the steps: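 Viability was measured by CellTiter-Fluor fluorescence (405/540 nm, 1 hr) in HepG2-CYP2B6-hCAR cells. Cells were co-treated 24 hr with 48 uM CITCO (final), antagonist mode, and test substances.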
Experiment [2] in a line: Viability counterscreen for agonist of constitutive androstane receptor (CAR) against the NCATS DSHEA and TCM libraries (AID 1794838). Note: 0% is about no effect. An outline of the steps:
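Cell viability, from CellTiter-Fluor fluorescence (405/540 nm), was scored after a 24 h, 37C exposure of HepG2 cells carrying CYP2B6 reporter and hCAR to test substances in presence of 0.75 uM PK11195.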
On the technique in general: The purpose of a counterscreen is to sort out artefacts and off-target activity.

A short description of experiment [3]: HepG2 viability counterscreen (readout 2: ATP content) against the NCATS DSHEA and TCM libraries (AID 1794840).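 Note: HepG2 cells exposed to substances for about 24 h; 0% is about no effect.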 The method in brief: (§1)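 Readout 1: cellular protease activity, GF-AFC substrate (25 uM final, 30 min, fluorescence 380/510 nm). Readout 2: ATP content by CellTiter-Glo luminescence after 30 min at RT. Both follow ~24 h exposure of HepG2 cells (1,000/well) to substances.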

Experiment [4] is described as follows: HepG2 viability counterscreen (readout 1: protease activity) against the NCATS DSHEA and TCM libraries (AID 1794841).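 Note: cells exposed to compounds for about 24 h before the protease read; 0% is about no effect.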 An outline of the steps: as §1
Experiment [5] in a line: KB-3-1 P-gp reporter qHTS against the NCATS DSHEA and TCM libraries (AID 1919975). Note: 0% is about no effect. An outline of the steps:
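Cell viability by CellTiter-Glo luminescence following ~72 h compound exposure (concentration-response). Uses parental, non-P-gp-overexpressing KB-3-1 line, 500 cells/well in DMEM/10% FBS, attached ~4 h before dosing.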

A short description of experiment [6]: qHTS Counterscreen for compound interference against the NCATS DSHEA and TCM libraries (AID 1919978).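 Note: compounds preincubated with 1 µM D-luciferin or buffer before detection reagent; % of control where 0% means no effect.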 As to conditions: firefly luciferase detection reagent interference, luminescence. The method in brief:
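With 1 uM D-luciferin or phosphate buffer only, compounds at final 19.5 nM–39.8 uM were incubated for 15 min at room temperature. Luciferase detection reagent was then added, and luminescence was measured after a further 30 min at room temperature.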
For orientation: Quantitative high-throughput screening tests each substance at several concentrations.

The nature of experiment [7]: Dual reporter qHTS for agonist of Pregnane X Receptor (hPXR) against the NCATS DSHEA and TCM libraries: Fluorescence readout (AID 1920058). Note: 0% is about no effect. The method in brief: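 In this qHTS counter-read, reporter-bearing HepG2 cells in charcoal-stripped serum received substances for approximately 24 h before viability was assessed fluorometrically with CellTiter-Fluor.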
Experiment [8] addresses Nuclear receptor subfamily 1 group I member 2 (Homo sapiens) (UniProt O75469). Put plainly: Dual reporter qHTS for antagonist of Pregnane X Receptor (hPXR) against the NCATS DSHEA and TCM libraries: Luminescence Readout (AID 1920060).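 Note: HepG2 cells carrying hPXR luciferase reporter stimulated with rifampicin at 2 µM; 0% is about no effect.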 An outline of the steps:
(§2)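 Antagonist mode: rifampicin 2 uM final co-added with compounds to hPXR-LucHepG2 cells for 24 h at 37C. Viability by CellTiter-Fluor, Ex/Em 405/540 nm, 1 h; reporter by ONE-Glo luminescence.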

A short description of experiment [9]: Dual reporter qHTS for antagonist of Pregnane X Receptor (hPXR) against the NCATS DSHEA and TCM libraries: Fluorescence Readout (AID 1920061). Note: 0% is about no effect. An outline of the steps:
as §2

Experiment [10] deals with Nuclear receptor subfamily 1 group I member 3 (Homo sapiens) (UniProt Q14994). Put plainly: Primary qHTS for agonist of constitutive androstane receptor (CAR) against the NCATS DSHEA and TCM libraries (AID 1794839).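 Note: HepG2 cells expressing human CAR with a CYP2B6 reporter plus PK11195 antagonist; luciferase reporter luminescence read with ONE-Glo; 0% is about no effect.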 An outline of the steps: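 Agonist mode in presence of hCAR antagonist PK11195 (0.75 µM final): test substances, 24 h, 37 °C, on HepG2-CYP2B6-hCAR cells. Same-well readouts: fluorescence viability, then ONE-Glo luminescence; CITCO as reference agonist.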
Nuclear receptor subfamily 1 group I member 3 (Homo sapiens), sequence (Q14994 whole entry, looked up): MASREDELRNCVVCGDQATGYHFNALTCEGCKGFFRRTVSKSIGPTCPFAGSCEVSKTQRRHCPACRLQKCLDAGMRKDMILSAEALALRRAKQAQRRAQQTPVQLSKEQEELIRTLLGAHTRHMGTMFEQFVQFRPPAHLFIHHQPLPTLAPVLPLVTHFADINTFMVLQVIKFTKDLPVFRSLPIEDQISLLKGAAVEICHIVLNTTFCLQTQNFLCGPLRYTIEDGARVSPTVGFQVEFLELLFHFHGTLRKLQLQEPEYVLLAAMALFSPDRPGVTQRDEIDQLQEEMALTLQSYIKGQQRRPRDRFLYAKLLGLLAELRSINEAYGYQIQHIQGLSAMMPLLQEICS

The target of experiment [11] is Cytochrome P450 3A4 (Homo sapiens) (UniProt P08684). The experiment in a line: qHTS for inhibitors of CYP3A4 against the NCATS DSHEA and TCM libraries (AID 1919971).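 Note: % is set by controls: 0 for no effect and ±100 for the full control effect; inhibition lowers luminescence from luciferin made by CYP3A4.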 An outline of the steps:
(§3)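 Isoform-specific enzyme and substrate levels; enzyme-free wells as background. Reaction: 1x NADPH regenerating system, 30-45 min, room temperature, shielded from light; luminescent detection reagent added, 30 min.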

Experiment [12] concerns the target Cytochrome P450 2D6 (Homo sapiens) (UniProt P10635). The experiment in a line: qHTS for inhibitors of CYP2D6 against the NCATS DSHEA and TCM libraries (AID 1919972). Note: % is set by controls: 0 for no effect and ±100 for the full control effect. An outline of the steps:
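qHTS, concentration–response format with most substances from 19.5 nM. CYP2D6 + pro-luciferin substrate, 15 min with compound, then 1x NADPH regen, 30–45 min RT dark. Glo detection 30 min, luminescence. Quinidine control.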

Experiment [13] concerns the target Cytochrome P450 2C9 (Homo sapiens) (UniProt P11712). The experiment in a line: qHTS for inhibitors of CYP2C9 against the NCATS DSHEA and TCM libraries (AID 1919973).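 For activity change, negative = inhibition: luminogenic pro-luciferin CYP2C9 substrate turned into luciferin with NADPH regeneration; series mostly up to about 34 µM; % is set by controls: 0 for no effect and ±100 for the full control effect.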 Note: potency is the fitted concentration of half-maximal effect. An outline of the steps:
as §3

Experiment [14] concerns the target Cytochrome P450 2C19 (Homo sapiens) (UniProt P33261). Put plainly: qHTS for inhibitors of CYP2C19 against the NCATS DSHEA and TCM libraries (AID 1919974).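 Note: luminescence from luciferin released by CYP2C19 oxidation of a pro-luciferin substrate; % is set by controls: 0 for no effect and ±100 for the full control effect.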 The method in brief: as §3
Experiment [15] addresses Cytochrome P450 1A2 (Homo sapiens) (UniProt P05177). Put plainly: qHTS for inhibitors of CYPIA2 against the NCATS DSHEA and TCM libraries (AID 1919976).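 Note: light from luciferin formed by CYP1A2 from a pro-luciferin substrate; series mostly up to about 37 µM; % is set by controls: 0 for no effect and ±100 for the full control effect.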 The method in brief:
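Furafylline served as the plate control. Compounds met CYP1A2 and pro-luciferin substrate 15 min before NADPH regeneration solution (1x) was added; after 30-45 min at RT, P450-Glo reagent was added for 30 min and luminescence was measured.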

For experiment [16], the target named is Nuclear receptor subfamily 1 group I member 2 (Homo sapiens) (UniProt O75469). Put plainly: Dual reporter qHTS for agonist of Pregnane X Receptor (hPXR) against the NCATS DSHEA and TCM libraries: Luminescence readout (AID 1920059). Note: 0% is about no effect. An outline of the steps:
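Luminescent PXR reporter read (ONE-Glo) after a CellTiter-Fluor viability read, following 24 h, 37C treatment of HepG2 cells stably carrying hPXR-Luc.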

Molecules are shown by their SMILES. Results filed as inconclusive are left out. The source made the active and inactive calls. Calls come from the whole dose curve; as a rule, active = well fitted curve in the direction sought with a large enough effect; inconclusive = small, poorly fitted or top-dose-only effect, or another doubt; inactive = no such curve, though single readings can be large; an effect the other way counts as inactive or inconclusive.

Cytochrome P450 1A2 (Homo sapiens), sequence (P05177 whole entry, looked up): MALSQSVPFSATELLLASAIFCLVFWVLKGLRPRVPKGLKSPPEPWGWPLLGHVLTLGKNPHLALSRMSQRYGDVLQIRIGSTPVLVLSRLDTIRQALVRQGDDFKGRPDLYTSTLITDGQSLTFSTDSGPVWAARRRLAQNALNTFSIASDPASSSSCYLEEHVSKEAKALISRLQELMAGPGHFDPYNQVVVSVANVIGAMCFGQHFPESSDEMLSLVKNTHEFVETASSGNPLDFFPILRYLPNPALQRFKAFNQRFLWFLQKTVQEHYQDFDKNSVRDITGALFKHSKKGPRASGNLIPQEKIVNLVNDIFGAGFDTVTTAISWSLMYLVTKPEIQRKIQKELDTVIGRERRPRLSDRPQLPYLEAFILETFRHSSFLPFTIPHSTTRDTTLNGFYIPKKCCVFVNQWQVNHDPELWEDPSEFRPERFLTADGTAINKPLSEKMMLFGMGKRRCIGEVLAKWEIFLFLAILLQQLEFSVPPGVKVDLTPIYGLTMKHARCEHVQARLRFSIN
Cytochrome P450 2C9 (Homo sapiens), sequence (P11712 whole entry, looked up): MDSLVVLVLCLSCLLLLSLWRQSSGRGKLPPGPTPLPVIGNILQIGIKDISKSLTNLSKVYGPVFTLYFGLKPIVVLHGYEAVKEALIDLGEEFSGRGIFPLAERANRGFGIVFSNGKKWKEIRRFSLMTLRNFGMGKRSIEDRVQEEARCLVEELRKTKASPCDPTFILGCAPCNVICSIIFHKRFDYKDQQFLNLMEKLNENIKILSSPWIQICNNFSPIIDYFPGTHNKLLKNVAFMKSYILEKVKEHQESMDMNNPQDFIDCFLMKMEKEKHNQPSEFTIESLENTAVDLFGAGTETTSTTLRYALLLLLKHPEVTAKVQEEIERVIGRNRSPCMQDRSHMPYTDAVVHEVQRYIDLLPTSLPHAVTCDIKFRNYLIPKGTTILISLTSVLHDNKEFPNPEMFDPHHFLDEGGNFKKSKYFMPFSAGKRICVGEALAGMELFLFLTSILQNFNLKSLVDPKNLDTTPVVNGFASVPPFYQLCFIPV
Nuclear receptor subfamily 1 group I member 2 (Homo sapiens), sequence (O75469 whole entry, looked up): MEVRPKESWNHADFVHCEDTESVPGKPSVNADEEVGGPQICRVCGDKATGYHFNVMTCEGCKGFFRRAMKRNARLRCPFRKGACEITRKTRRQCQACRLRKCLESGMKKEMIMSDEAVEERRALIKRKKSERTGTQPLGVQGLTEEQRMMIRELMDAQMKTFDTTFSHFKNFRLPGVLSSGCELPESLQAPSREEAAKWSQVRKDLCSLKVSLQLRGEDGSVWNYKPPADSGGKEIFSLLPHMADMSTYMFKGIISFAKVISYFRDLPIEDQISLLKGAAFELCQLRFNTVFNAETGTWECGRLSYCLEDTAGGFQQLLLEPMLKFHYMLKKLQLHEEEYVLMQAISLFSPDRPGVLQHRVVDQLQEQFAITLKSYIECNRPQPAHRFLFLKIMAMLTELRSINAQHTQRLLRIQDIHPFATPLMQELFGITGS
Cytochrome P450 3A4 (Homo sapiens), sequence (P08684 whole entry, looked up, canonical isoform): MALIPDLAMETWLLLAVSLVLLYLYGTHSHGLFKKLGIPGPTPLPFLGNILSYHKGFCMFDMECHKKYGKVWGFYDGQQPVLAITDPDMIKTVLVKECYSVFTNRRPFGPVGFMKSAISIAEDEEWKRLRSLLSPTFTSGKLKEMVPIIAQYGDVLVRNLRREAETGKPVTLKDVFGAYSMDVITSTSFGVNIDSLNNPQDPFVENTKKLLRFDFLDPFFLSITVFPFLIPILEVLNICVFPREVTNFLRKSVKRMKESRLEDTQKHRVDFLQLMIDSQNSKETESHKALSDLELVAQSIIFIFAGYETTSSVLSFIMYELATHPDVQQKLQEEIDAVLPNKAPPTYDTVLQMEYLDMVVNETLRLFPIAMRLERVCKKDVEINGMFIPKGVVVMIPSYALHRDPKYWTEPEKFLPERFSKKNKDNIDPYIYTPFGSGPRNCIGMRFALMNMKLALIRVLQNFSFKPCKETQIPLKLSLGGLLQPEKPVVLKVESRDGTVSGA
Cytochrome P450 2D6 (Homo sapiens), sequence (P10635 whole entry, looked up): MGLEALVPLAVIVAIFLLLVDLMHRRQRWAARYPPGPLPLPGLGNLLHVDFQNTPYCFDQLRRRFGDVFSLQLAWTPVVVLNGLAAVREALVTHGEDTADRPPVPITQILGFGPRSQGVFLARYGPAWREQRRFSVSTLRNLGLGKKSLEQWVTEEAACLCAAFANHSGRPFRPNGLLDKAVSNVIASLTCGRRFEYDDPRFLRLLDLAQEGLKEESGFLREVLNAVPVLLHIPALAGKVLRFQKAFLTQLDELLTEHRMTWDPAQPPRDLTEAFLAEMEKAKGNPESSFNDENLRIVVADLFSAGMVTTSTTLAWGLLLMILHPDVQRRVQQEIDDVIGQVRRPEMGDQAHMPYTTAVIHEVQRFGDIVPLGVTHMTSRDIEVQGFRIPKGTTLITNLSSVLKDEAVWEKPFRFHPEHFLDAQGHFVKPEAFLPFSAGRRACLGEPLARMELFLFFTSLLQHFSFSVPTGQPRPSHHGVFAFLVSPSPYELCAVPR
Cytochrome P450 2C19 (Homo sapiens), sequence (P33261 whole entry, looked up): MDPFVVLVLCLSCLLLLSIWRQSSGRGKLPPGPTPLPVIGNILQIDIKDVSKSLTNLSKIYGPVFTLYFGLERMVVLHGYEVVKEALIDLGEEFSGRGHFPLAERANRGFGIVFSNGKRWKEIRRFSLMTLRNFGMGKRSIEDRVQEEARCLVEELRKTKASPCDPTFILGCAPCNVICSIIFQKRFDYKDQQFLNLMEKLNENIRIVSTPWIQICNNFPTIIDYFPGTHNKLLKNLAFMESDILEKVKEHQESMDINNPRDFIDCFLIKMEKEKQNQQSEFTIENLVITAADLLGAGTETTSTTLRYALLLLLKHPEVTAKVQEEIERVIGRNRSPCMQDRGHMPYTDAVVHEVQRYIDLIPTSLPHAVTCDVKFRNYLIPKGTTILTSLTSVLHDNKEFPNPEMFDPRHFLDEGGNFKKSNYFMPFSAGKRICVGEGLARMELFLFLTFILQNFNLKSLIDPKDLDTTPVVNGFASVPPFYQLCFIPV

Turning to `CC1=C2[C@H]([C@@H](C)CC[C@@H]2/C=C(\C)C(=O)O)[C@@H](O)C1`, the molecule was called inactive in experiment [1], in experiment [2], in experiment [3], in experiment [4], in [5] and in experiment [7]. Moreover, the result in [8] and in experiment [9] was inactive. For the same molecule, the max response in experiment [6] is -1.15% (inactive).

`CC/C=C\C/C=C\C/C=C\C/C=C\CCCCC(=O)O`: the viability change, negative = cytotoxic in experiment [1] is -11.8% [at 5 µM] (inactive). Further, the activity change, negative = cytotoxicity in experiment [2] was -13.9% [at 5 µM] (inactive). Besides, the activation is -23.1% [at 5 µM] (inactive) in experiment [10], -3.85% [at 5 µM] (inactive) in experiment [7] and -9.78% [at 5 µM] (inactive) in experiment [16]. For the same molecule, the activity change, negative = cytotoxic in [3] is -8.49% [at 3.42 µM] (inactive). The activity change, negative = inhibition in experiment [11] is 5.33% [at 4.27 µM] (inactive); in [12], -5.86% [at 4.27 µM] (inactive); in [13], -16.1% [at 4.27 µM] (inactive); in [14], 43.3% [at 4.27 µM] (inactive); in experiment [5] it was -9.13% [at 3.26 µM] (inactive); in [15], 16.4% [at 4.62 µM] (inactive). Also, the activity change, negative = inhibition in [8] is -24.2% [at 5 µM] (inactive); in [9], -0.29% [at 5 µM] (inactive).

Turning to `O=C(O[C@@H]1Cc2c(O)cc(O)cc2O[C@@H]1c1ccc(O)c(O)c1)c1cc(O)c(O)c(O)c1`, the call in experiment [1], in [2], in experiment [3], in experiment [5], in experiment [8] and in experiment [9] was inactive. Also, the Potency entry in experiment [10], in experiment [15] and in experiment [16] was “inactive” throughout. For the same molecule, the Potency in experiment [13] was 12.6 µM (active).

With `CC(C)(O)[C@@H]1CC[C@](C)([C@H]2[C@@H](O)C[C@@]3(C)[C@@H]4C[C@H](O)[C@H]5C(C)(C)[C@@H](O[C@@H]6OC[C@@H](O)[C@H](O)[C@H]6O[C@@H]6O[C@H](CO)[C@@H](O)[C@H](O)[C@H]6O)CC[C@@]56C[C@@]46CC[C@]23C)O1`, the outcome in [1], in [2], in experiment [3], in [5], in experiment [8] and in experiment [9] was inactive. Also, the Potency entry in experiment [11], in experiment [12], in experiment [13], in experiment [15] and in [16] was “inactive” throughout.
